Among the test systems are SK-MEL-2 melanoma; UO-31 renal; TK-10 renal; CAKI-1 renal; A498 renal; CCRF-CEM leukemia; MOLT-4 leukemia; ACHN renal.
What all share (test): NCI-60 one-dose screen, 48 h (100 = growth as untreated, 0 = no growth, -100 = all killed)
Common to all, as to settings: 10 µM

About 83,000 compounds went through this panel and 20% of them were active in at least one assay; those are over-represented in the sample as a whole.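 Compound tested at a single concentration for 48 hours in 96-well plates; a percent growth value below 10 was scored as active.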 Values without a mark were called inactive. Calls of active or inactive are those of the source.

Regarding `CN(C)CCCN1c2ccccc2Sc2ccc(C(F)(F)F)cc21`, the growth in the assay with SK-MEL-2 melanoma is -16.3% (active); with UO-31 renal it was 18.7%; in the assay on TK-10 renal it was 25%; in the assay on CAKI-1 renal it was 22.4%; in the assay with A498 renal, 62.8%; in the assay with CCRF-CEM leukemia it was 16.5%. The growth in the assay on MOLT-4 leukemia is 6.88% (active).
Consider `COc1cc(C2C=C(c3ccc(Cl)c(Cl)c3)N=C3SC(C)=CN32)cc(OC)c1OC` (stereo unspecified), for which the growth with SK-MEL-2 melanoma is 83.4%; in the assay with UO-31 renal, 55.2%; in the assay with TK-10 renal it was 94.7%; in the assay on ACHN renal, 90.3%; in the assay on CAKI-1 renal, 67.3%; in the assay with A498 renal, 74%. For the same molecule, the growth in the assay with CCRF-CEM leukemia is 36.7%; in the assay on MOLT-4 leukemia it was 46.2%.
For `O=NN(CC(=O)N/N=C/C=C\c1ccccc1)CC(=O)N/N=C/C=C/c1ccccc1`, the growth was 111% with SK-MEL-2 melanoma; 91.9% in the assay with UO-31 renal; 86.4% in the assay on ACHN renal; 91.3% in the assay with CAKI-1 renal; 105% with A498 renal; 94.9% with CCRF-CEM leukemia. In the assay on MOLT-4 leukemia, the growth was 96.9%.
In the case of `CCN(CC)c1ccc(/C=C/C2=[N+](C)c3ccccc3C2(C)C)c(C)c1`, the growth in the assay on SK-MEL-2 melanoma is -12.7% (active); with UO-31 renal, 8.27% (active); in the assay on TK-10 renal it was 9.49% (active); in the assay on ACHN renal, 5.97% (active); in the assay on CAKI-1 renal it was 15.5%; in the assay with CCRF-CEM leukemia, 4.91% (active). For the same molecule, the growth with MOLT-4 leukemia is -20.4% (active).
For `CCCCCCCCCCSC(=N)N` (tested in a mixture with another compound), the growth was 81.2% in the assay on SK-MEL-2 melanoma; 64.4% in the assay with UO-31 renal; 90.1% with TK-10 renal; 81.1% in the assay on ACHN renal; 87.9% in the assay with CAKI-1 renal; 80.1% in the assay on A498 renal. For the same molecule, the growth in the assay on CCRF-CEM leukemia is 56.2%; with MOLT-4 leukemia, 43.9%.
Regarding `COc1cc(C2CC(=O)Nc3c2c(C)nn3-c2nc3ccccc3[nH]2)cc(OC)c1O` (stereo unspecified), the growth was -7.45% (active) with SK-MEL-2 melanoma; 8.39% (active) with UO-31 renal; 37.2% with TK-10 renal; 31.1% in the assay on ACHN renal; 78.9% with CAKI-1 renal; 22.5% with A498 renal. Besides, the growth with CCRF-CEM leukemia was 0.819% (active); in the assay with MOLT-4 leukemia, -36% (active).
As for `CCOC(=O)C1=C(Nc2ccc(OC)cc2)C(N)=NC1=N`, the growth with SK-MEL-2 melanoma is 44.6%; with UO-31 renal it was 57.1%; with TK-10 renal, 59.2%; with ACHN renal, 46.6%; with CAKI-1 renal it was 54.6%; with CCRF-CEM leukemia, 15.8%. The growth in the assay on MOLT-4 leukemia was 26%.
For `CCn1nc(-c2ccccn2)c2cccnc2c1=S`, the growth was 88.2% with SK-MEL-2 melanoma; 77.3% with UO-31 renal; 89.9% with TK-10 renal; 89.4% in the assay with ACHN renal; 86.6% with CAKI-1 renal; 99.2% in the assay with A498 renal. The growth in the assay on CCRF-CEM leukemia is 31.5%; in the assay on MOLT-4 leukemia, 57.5%.
`COc1cc(-c2c(C#N)c(N)n3c(nc4ccccc43)c2C#N)cc(Br)c1OC`: the growth in the assay on SK-MEL-2 melanoma is 76.7%; in the assay on UO-31 renal, 17.5%; with TK-10 renal it was 11.1%; in the assay with ACHN renal it was 50.1%; in the assay with CAKI-1 renal, 69.1%; in the assay with A498 renal, 67.1%. Moreover, the figures for the growth in the assay on CCRF-CEM leukemia and in the assay on MOLT-4 leukemia were 19.6% and 43.3%, respectively.
With `CNC(=O)c1cc(Oc2ccc(NC(=O)Nc3ccc(Cl)c(OC4CCCCC4)c3)c(F)c2)ccn1`, the growth is 55.3% in the assay on SK-MEL-2 melanoma; 43.1% in the assay with UO-31 renal; 51.9% in the assay with TK-10 renal; 29.8% with ACHN renal; 41.9% with CAKI-1 renal; 57.5% in the assay on A498 renal. Moreover, the growth in the assay with CCRF-CEM leukemia was 35.4%; in the assay on MOLT-4 leukemia, 24.1%.
`Cc1cnc(C=O)c2cccc([N+](=O)[O-])c12`: the growth in the assay on SK-MEL-2 melanoma was 102%; with UO-31 renal, 43.5%; with TK-10 renal, 108%; with ACHN renal, 85.8%; with CAKI-1 renal, 86.3%; in the assay on A498 renal, 106%. In addition, the figures for the growth with CCRF-CEM leukemia and in the assay on MOLT-4 leukemia were 11.5% and 61%, respectively.
`CCCCCCCCCCCCCC[n+]1ccccc1`: the growth in the assay on SK-MEL-2 melanoma is -78% (active); in the assay on UO-31 renal, 5.61% (active); in the assay with TK-10 renal, -70.4% (active); in the assay with ACHN renal, 4.31% (active); with CAKI-1 renal, -43.8% (active); with A498 renal it was 7.27% (active). Besides, the results for the growth with CCRF-CEM leukemia and in the assay on MOLT-4 leukemia were -42.2% (active) and -51.9% (active), respectively.
On to `CCCCCC(CCC)COC(=O)c1ccc(OC)cc1` (stereo unspecified), for which the growth in the assay with SK-MEL-2 melanoma was 96%; in the assay with UO-31 renal, 85.8%; in the assay on TK-10 renal, 95.6%; in the assay on ACHN renal, 106%; in the assay on CAKI-1 renal, 92.3%; in the assay on A498 renal, 109%. Besides, the growth in the assay on CCRF-CEM leukemia was 75.3%; in the assay with MOLT-4 leukemia, 100%.
As for `COc1cc(CSc2nc3ccc(C)cc3c(=O)n2-c2ccccc2)cc(OC)c1OC`, the growth is 14.7% in the assay on SK-MEL-2 melanoma; 24.1% with UO-31 renal; 61.7% with TK-10 renal; 44.7% in the assay on ACHN renal; 27.6% in the assay on CAKI-1 renal; 16% in the assay with A498 renal. The growth was 15.8% with CCRF-CEM leukemia and 21.8% in the assay on MOLT-4 leukemia.
`CCCCCCCCCCCCc1ccc(C(=O)/C=C/C(=O)O)cc1`: the growth was 93.1% with SK-MEL-2 melanoma; 85.3% in the assay on UO-31 renal; 68.7% with TK-10 renal; 55.9% with ACHN renal; 91.1% with CAKI-1 renal; 81.7% in the assay on A498 renal. In addition, the results for the growth in the assay with CCRF-CEM leukemia and in the assay with MOLT-4 leukemia were -17.6% (active) and -15.1% (active), respectively.
As for `CCOC(=O)Nc1ccc2c(c1)C(=O)N(CC)c1ccccc1O2`, the growth is 14.6% in the assay on SK-MEL-2 melanoma; 53.7% in the assay on UO-31 renal; 74.8% in the assay with TK-10 renal; 35.6% with ACHN renal; 31.1% in the assay with CAKI-1 renal; -4.82% (active) in the assay on A498 renal. Further, the growth in the assay on CCRF-CEM leukemia is 13.5%; in the assay with MOLT-4 leukemia it was 14.5%.
Consider `CC(C)(C)c1ccc(OCCCCCCN2CCNCC2)cc1`, for which the growth is 82% with SK-MEL-2 melanoma; 72.8% with UO-31 renal; 70.6% with ACHN renal; 75.9% in the assay with CAKI-1 renal; 86.1% in the assay with A498 renal; 12% in the assay with CCRF-CEM leukemia. Moreover, the growth in the assay on MOLT-4 leukemia was 31.3%.
On to `O=C(O)CCCCSCCCCC(=O)O`, for which the growth with SK-MEL-2 melanoma is 93.2%; in the assay on UO-31 renal it was 92.7%; with TK-10 renal, 92%; with ACHN renal, 104%; with CAKI-1 renal it was 100%; in the assay on A498 renal, 118%. Moreover, the growth in the assay on CCRF-CEM leukemia was 95.8%; with MOLT-4 leukemia, 93.1%.
As for `COc1ccc(Nc2ccnc(N3CCN(c4ccnc5cc(Cl)ccc45)CC3)n2)cc1`, the growth is -19.3% (active) in the assay with SK-MEL-2 melanoma; -1.7% (active) with UO-31 renal; 4.85% (active) in the assay on TK-10 renal; 11.2% in the assay on ACHN renal; 6.78% (active) with CAKI-1 renal; -6.15% (active) in the assay with A498 renal. The values for the growth in the assay on CCRF-CEM leukemia and in the assay on MOLT-4 leukemia were 2.09% (active) and -48.9% (active), respectively.
Turning to `COCCOC(=O)NC(=O)Nc1ccc(/C(=N/O)c2ccc(Cl)cc2)cc1`, the growth was 18.7% in the assay on SK-MEL-2 melanoma; 36.8% in the assay with UO-31 renal; 62.6% in the assay with TK-10 renal; 39% in the assay on ACHN renal; 30.6% in the assay with CAKI-1 renal; -14.2% (active) in the assay with A498 renal. The growth in the assay with CCRF-CEM leukemia was 8.24% (active); in the assay on MOLT-4 leukemia, 9.91% (active).
For `Cc1cc(C)c(C(=O)OC(C)CNC2CCCCC2)c(C)c1` (stereo unspecified), the growth in the assay on SK-MEL-2 melanoma was 95%; in the assay on UO-31 renal, 68.6%; in the assay on TK-10 renal it was 92%; with ACHN renal it was 97.8%; in the assay on CAKI-1 renal, 97%; in the assay on A498 renal it was 92.1%. In addition, the growth with CCRF-CEM leukemia was 89.7%; with MOLT-4 leukemia it was 84.7%.
As for `COC(=O)C1(C(=O)OC)C2C(=O)C3C(C21)C3(C(=O)OC(C)(C)C)C(=O)OC(C)(C)C` (stereo unspecified), the growth was 127% with SK-MEL-2 melanoma; 85.4% in the assay with UO-31 renal; 128% in the assay on TK-10 renal; 102% with ACHN renal; 90% with CAKI-1 renal; 108% in the assay with A498 renal. For the same molecule, the growth with CCRF-CEM leukemia was 102%; in the assay on MOLT-4 leukemia it was 105%.
`COc1cc2c3c(cccc3c1)C(=O)N(CCN1CCCC1)C2=O`: the growth with SK-MEL-2 melanoma is -8.39% (active); in the assay with UO-31 renal, -3.17% (active); in the assay on TK-10 renal it was -6.26% (active); in the assay with ACHN renal it was 7.6% (active); in the assay with CAKI-1 renal, 14.2%; in the assay with A498 renal, -22.1% (active). For the same molecule, the figures for the growth with CCRF-CEM leukemia and in the assay with MOLT-4 leukemia were 18.9% and 4.5% (active), respectively.
With `CC(CNC(Cc1ccccc1)c1ccccc1)NC(Cc1ccccc1)c1ccccc1` (stereo unspecified), the growth in the assay on SK-MEL-2 melanoma is 73.3%; in the assay on UO-31 renal it was 37.6%; with ACHN renal, 47.7%; in the assay with CAKI-1 renal, 15.6%; with A498 renal, 74.5%; in the assay on CCRF-CEM leukemia, 35.2%. Further, in the assay with MOLT-4 leukemia, the growth is 14.9%.

Values taken from PubChem BioAssay (NCI).
